Only some compounds are listed: those with a hit (about 3.6% of all), similar ones and a draw of the others.
HSF1 inhib: HSF1 inhibition | AID 2098 | activity change, negative = inhibition, % at 7.5 µM (by protocol) | NIH3T3-HGL HSE-luciferase, MG132-induced, luminescence 8 h; stronger effect = lower value | 300,000 tested, 0.77% active;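 active means more than half of replicate wells show activity change below -50%, luminescence cut by over half; inconclusive means some wells, but at most half, below -50%; inactive means no replicate well below -50%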;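 further: luciferase reports HSF-1 transcriptional activity via heat shock element; 0% = median of DMSO wells and -100% = zero luminescence signal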
LGR2 antag: blocks bursicon-induced cAMP signaling via Drosophila LGR2; inhibition, % at 9.99 µM; AID 720647; 380,000 tested, 0.35% active; HEK293 LGR2, CRE-luciferase, bursicon-stimulated, 4 h;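 active means drop in luminescence signal, shown as inhibition above about 50% in the replicate tests, limit read from the data, passing the limit was not always enough; inconclusive means probably only some replicates passing the limit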;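 further: agonist challenge used bursicon conditioned medium at about half maximal strength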
TWEAK-Fn14 inh: blocks TWEAK-Fn14 interaction in a reporter cell assay; inhibition, % at 10 µM; TWEAK-stimulated Fn14 reporter cells, luciferase luminescence, 8 h; 360,000 tested, 2% active; in the data active means inhibition above about 50%
TROY signal inh: blocks TROY-dependent signaling in reporter cells; Q293 LMP1-TROYcd NF-kB luciferase reporter, 4 h; inhibition, % at 10 µM; 360,000 tested, 0.98% active; AID 1347056;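 active means compounds whose plate-normalised and pattern-corrected inhibition of the luciferase reporter signal at the single screening dose is 50% or more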
HSF-1 act: increases HSF-1 driven luciferase reporter signal; NIH3T3-HGL HSF-1 luciferase reporter, MG132, 8 h; 100% = twice DMSO control signal; activation, % at 9 µM; 300,000 tested, 1.7% active; AID 504408;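 active means mean replicate activation of at least 50% with a set share of replicates each reaching 50%; inconclusive means only one of those two conditions met; inactive means mean below 50% and too few replicates reaching it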;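 further: 0% = median of the neutral control wells and 100% = twice that signal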
EBV LMP1 NFkB: Epstein-Barr LMP1 NF-kappaB reporter inhibition | LMP1-induced NF-kappaB luciferase reporter cells, luminescence | inhibition, % at 12.5 µM | 350,000 tested, 0.69% active; in the data active means inhibition above about 41%; inconclusive means no clear call, values can overlap the other calls;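 further: 0% = neutral control wells and 100% = reference inhibitor control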
* hit, by the source's call; ? = inconclusive; . = no result given.

SMILES	HSF1 inhib	LGR2 antag	TWEAK-Fn14 inh	TROY signal inh	HSF-1 act	EBV LMP1 NFkB
O=c1oc(-c2ccccc2)nc2sc3c(c12)CCCC3	51	-40	53*	-32	69*	-1
S=c1[nH]nc(-c2cc(-c3ccccc3)n[nH]2)n1/N=C/c1ccccc1	1	-3	4	-22	-7	-8
O=C(Nc1ccc(OC(F)F)c(Cl)c1)C(c1ccccc1)c1ccccc1	2	16	19	57*	1	9
CN(C)S(=O)(=O)c1cc(NC(=O)CSc2nn(-c3ccc(Cl)cc3)c(=S)s2)ccc1Cl	16	-11	83*	41	36	22
COc1ccc2nc(SC)c(C#N)cc2c1	96	-3	-13	-8	143*	0
O=C(COc1ccc(Br)cc1Cl)NC(=S)Nc1ccccn1	-40	-20	64*	69*	-49	-28
O=C(COc1cccc(Cl)c1)Nc1nc(-c2ccc(S(=O)(=O)N3CCOCC3)cc2)cs1	0	.	57*	38	11	36
Cc1cccc(C)c1OCCCCn1cnc2ccccc2c1=O	8	.	-2	-6	21	-2
CSc1nsc(SCC(=O)NCc2ccccc2)n1	-2	8	20	8	-4	-13
C[C@@H]1CCCCO[C@H](CN(C)C(=O)Nc2ccccc2)[C@@H](C)CN([C@@H](C)CO)C(=O)c2cc(NC(=O)C3CCCCC3)ccc2O1	.	10	.	.	.	.
CSc1nc(N2CCOCC2)c2c(c1C#N)CCCCC2	-2	2	93*	-2	5	1
O=C(NCC[C@@H]1CC[C@@H](NC(=O)c2ccncc2)[C@H](CO)O1)Nc1ccc(Cl)cc1	.	-14	.	.	.	.
Nc1nonc1-c1nc2ccccc2n1Cc1ccc(F)cc1Cl	-28	.	-24	54*	-33	-18
CC(C)C#Cc1ccc2c(c1)O[C@@H](CN(C)C(=O)c1cccnc1)[C@H](C)CN([C@@H](C)CO)S2(=O)=O	.	-2	.	.	.	.
COc1ccc(S(=O)(=O)Nc2ccc3c(c2)C(=O)N([C@H](C)CO)C[C@@H](C)[C@@H](CN(C)Cc2ccncc2)O3)cc1	.	2	.	.	.	.
O=C(c1ccccc1)c1cnc(-c2ccc(Cl)cc2)s1	10	.	62*	15	14	-34
COc1ccc(CN(C)C[C@@H]2Oc3ccc(NC(=O)Cn4cnnn4)cc3CC(=O)N([C@@H](C)CO)C[C@@H]2C)cc1	.	-1	.	.	.	.
Cc1noc(C)c1NC(=O)Nc1ccc2c(c1)CC(=O)N([C@H](C)CO)C[C@@H](C)[C@@H](CN(C)S(=O)(=O)c1ccc(F)cc1)O2	.	3	.	.	.	.
O=C1CN(Cc2ccccc2)C[C@H]2[C@@H](c3ccc(Br)cc3)[C@@H](CO)N12	.	-19	.	.	.	.
C[C@H]1CN([C@@H](C)CO)C(=O)CCCn2cc(nn2)CO[C@H]1CN(C)Cc1ccccc1C(=O)O	.	6	.	.	.	.
CCCc1c(C(=O)N/N=C/c2cccc(OCc3ccc(F)cc3)c2)nnn1-c1nonc1N	7	1	-16	12	19	3
C[C@H]1CCCCO[C@@H](CN(C)C(=O)Nc2ccc(F)cc2)[C@@H](C)CN([C@@H](C)CO)C(=O)c2cc(N(C)C)ccc2O1	.	3	.	.	.	.
COC(=O)Cn1c2ccc(OC)cc2c2nc(C)sc21	33	-4	-13	11	88*	8
COC(=O)C[C@H]1C[C@H]2c3cc(NS(=O)(=O)c4ccc(OC)cc4)ccc3O[C@H]2[C@@H](CO)O1	.	17	.	.	.	.
Nn1c(-c2cccs2)nc2sc3c(c2c1=O)CCCC3	44	-53	29	-19	70*	-36
SMILES	HSF1 inhib	LGR2 antag	TWEAK-Fn14 inh	TROY signal inh	HSF-1 act	EBV LMP1 NFkB
CSc1cccc(NC(=O)OC2CCCCCCCCCCC2)c1	-2	24	-5	4	0	-6
COc1ccc(NC(=O)C#Cc2ccccc2)cc1	41	-98	10	-43	54*	7
CN(C)c1ccc(N/C=C/C(=O)c2ccccc2)cc1	10	.	95*	23	22	-73
CCN(CC(=O)Nc1ccc(C(=O)Nc2ccc(OC)cc2)cc1)Cc1nc2ccccc2c(=O)[nH]1	-2	-5	0	-26	10	-9
O=C(Nc1ccc2c(c1)[C@H]1C[C@@H](CC(=O)N3CCOCC3)O[C@H](CO)[C@H]1O2)c1cccnc1	.	-6	.	.	.	.
O=C(c1cccnc1)N1CC[C@@H]2[C@H](CO)Nc3ccc(C#Cc4cccnc4)cc3[C@@H]21	.	-8	.	.	.	.
C[C@H](CO)N1C[C@H](C)[C@@H](CN(C)C(=O)NC2CCCCC2)Oc2c(NS(=O)(=O)c3ccc(Cl)cc3)cccc2C1=O	.	-3	.	.	.	.
c1ccc(COc2cccc(-c3cc4nc(NCCc5ccncc5)ccn4n3)c2)cc1	.	45	61*	40	.	.
CN1CCN(C(=O)C[C@H]2C=C[C@@H](NC(=O)Cc3ccccn3)[C@@H](CO)O2)CC1	.	-21	.	.	.	.
CCc1ccc2oc(-c3cc(N)ccc3O)nc2c1	-4	.	40	45	-10	-63
CCC(=O)N1CC2(CN(Cc3ccc(F)cc3)C2)c2c(n(C)c3cc(OC)ccc23)[C@@H]1CO	.	-8	.	.	.	.
Cc1noc(C)c1S(=O)(=O)Nc1ccc2c(c1)CC(=O)N([C@H](C)CO)C[C@H](C)[C@@H](CN(C)Cc1ccc(C(=O)O)cc1)O2	.	6	.	.	.	.
O=C(Nc1ccc(N2C(=O)C3C4C=CC(C4)C3C2=O)cc1)Nc1nncs1 (configuration not stated)	-86*	-1	-35	-5	-89	-10
O=S(=O)(Nc1ccccc1)c1cccc2nsnc12	-27	2	15	7	-41	1
CCOC(=O)C1=C(N)Oc2cc(C)n(C)c(=O)c2C1c1ccncc1 (configuration not stated)	2	.	-10	9	4	5
Cc1[nH]n(-c2ccccc2)c(=O)c1C(C[N+](=O)[O-])c1ccc(Cl)cc1 (configuration not stated)	111	-6	12	18	133*	-1
CCOC(=O)C1=C(O)/C(=C/c2ccc(CNC(=O)C(=O)Nc3ccc(C)cc3)o2)N=C1C	-4	-32	-6	7	-18	77*
Cc1noc(C)c1S(=O)(=O)Nc1cccc2c1O[C@@H](CN(C)Cc1ccc(C(=O)Nc3ccccc3N)cc1)[C@@H](C)CN([C@@H](C)CO)C2=O	.	8	.	.	.	.
CCN1CCN(C(=O)c2ccc3c(Cl)c4c(nc3c2)CCCC4)CC1	72	-13	18	6	114*	-7
COc1ccc(C(=O)N2CC(=O)Nc3ccccc32)cc1S(=O)(=O)N1CCCC1	-9	21	-22	-13	4	43*
Cc1ccccc1C(=O)NNC(=O)c1cc(N)cc([N+](=O)[O-])c1	2	-22	-15	57*	1	-2
CCc1sc(C(=O)Nc2ncccc2O)cc1C	20	45	41	19	21	52*

Source: PubChem
